The text below walks through data of PubChem BioAssay (Tox21).

Experiment [1] is described as follows: qHTS assay to identify small molecule antagonists of the thyroid receptor (TR) signaling pathway - cell viability counter screen (AID 743064). Further: nearly all actives have a fitted effect of over 50% in size. The method, boiled down:
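In-well cytotoxicity read by CellTiter-Fluor (30 min, 37 C) following 23.5 h exposure of GH3 cells bearing a TRE-luciferase sensor. Compounds were added alongside 1 nM (final) T3 to drive TR transactivation.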

The target in experiment [2] is Estrogen receptor (Homo sapiens) (UniProt P03372). The experiment can be described thus: qHTS assay to identify small molecule antagonists of the estrogen receptor alpha (ER-alpha) signaling pathway (AID 743069; active means well fitted curve in the direction sought with a large enough effect in the signal ratio in the repeat runs, not every such curve was filed as active; the % refers to the signal ratio). The method in brief: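 A 17beta-estradiol challenge was applied right after compound transfer to ER-alpha-UAS-bla HEK293 cells previously kept in charcoal-stripped serum. Plates stood 18 hr at 37C and 5% CO2; fluorescence was read following 2 hr FRET substrate loading at room temperature.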
Sequence of Estrogen receptor (Homo sapiens) (P03372 whole entry, looked up): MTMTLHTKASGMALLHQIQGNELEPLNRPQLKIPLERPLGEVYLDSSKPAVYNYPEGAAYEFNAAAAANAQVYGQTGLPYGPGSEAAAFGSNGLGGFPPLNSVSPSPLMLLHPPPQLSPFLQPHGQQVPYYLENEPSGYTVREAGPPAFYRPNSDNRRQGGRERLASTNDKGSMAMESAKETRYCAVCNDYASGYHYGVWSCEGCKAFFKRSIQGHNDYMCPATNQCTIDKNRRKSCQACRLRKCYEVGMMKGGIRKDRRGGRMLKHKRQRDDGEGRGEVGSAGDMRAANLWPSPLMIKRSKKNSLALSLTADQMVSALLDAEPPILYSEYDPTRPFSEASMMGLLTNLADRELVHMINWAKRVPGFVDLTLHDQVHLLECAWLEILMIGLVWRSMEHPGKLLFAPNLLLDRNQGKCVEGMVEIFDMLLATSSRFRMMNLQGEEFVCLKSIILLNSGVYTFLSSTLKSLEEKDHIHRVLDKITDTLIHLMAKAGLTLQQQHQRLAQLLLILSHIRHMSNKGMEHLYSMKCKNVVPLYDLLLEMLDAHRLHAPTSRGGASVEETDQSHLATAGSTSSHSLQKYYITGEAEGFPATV
On the technique in general: qHTS replaces the single test concentration by a dilution series.

Experiment [3] is described as follows: qHTS assay to identify small molecule antagonists of the estrogen receptor alpha (ER-alpha) signaling pathway - cell viability counter screen (AID 743074; calls by dose curve;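 further: HEK293 cells carrying ER-alpha-UAS-bla reporter stimulated with 17beta-estradiol; nearly all actives have a fitted effect of over 45% in size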).
Experiment [4] addresses Estrogen receptor (Homo sapiens) (UniProt P03372). The experiment can be described thus: qHTS assay to identify small molecule agonists of the estrogen receptor alpha (ER-alpha) signaling pathway (AID 743075; calls by dose curve;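 further: HEK293 GripTite cells with ER-alpha and UAS-driven beta-lactamase reporter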).
A short description of experiment [5]: qHTS assay to identify small molecule antagonists of the estrogen receptor alpha (ER-alpha) signaling pathway using the BG1 cell line (AID 743080; calls by dose curve;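 further: BG1 cells stimulated with 17beta-estradiol alongside compound; nearly all actives have a fitted effect of over 25% in size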). The method, boiled down:
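BG1-Luc-4E2 cells (endogenous full-length ER-alpha, 4xERE luciferase) hormone-starved 5 days in charcoal-stripped FBS, plated 4,000/well for 24 h, then compound plus 17beta-estradiol for 21.5 h at 37 C; ONE-Glo luminescence read.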

Experiment [6] in a line: qHTS assay to identify small molecule antagonists of the estrogen receptor alpha (ER-alpha) signaling pathway using the BG1 cell line - cell viability counter screen (AID 743081).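 Further: compound given together with 17beta-estradiol as the ER stimulus; nearly all actives have a fitted effect of over 45% in size.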
Experiment [7] concerns the target Aromatase (Homo sapiens) (UniProt P11511). The experiment can be described thus: qHTS assay to identify aromatase inhibitors (AID 743083). Further: nearly all actives have a fitted effect of over 55% in size. Further: potency means the concentration at half of the fitted maximal effect.
Experiment [8] can be described thus: qHTS assay to identify small molecule antagonists of the thyroid receptor (TR) signaling pathway (AID 743065). Further: nearly all actives have a fitted effect of over 55% in size. Further: potency means the concentration at half of the fitted maximal effect. The method in brief:
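GH3.TRE-Luc rat pituitary cells carrying two TR response elements driving luciferase were plated for 4 h, given compound plus 1 nM T3 (final), and incubated 23.5 h at 37 C. ONE-Glo luminescence measured reporter inhibition; CellTiter-Fluor fluorescence tracked cytotoxicity.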

The test system of experiment [9] is thyroid hormone receptor (rat, GH3 cells). Description: qHTS assay to identify small molecule agonists of the thyroid receptor (TR) signaling pathway (AID 743066; calls by dose curve).
Experiment [10] deals with Estrogen receptor (Homo sapiens) (UniProt P03372). The experiment can be described thus: qHTS assay to identify small molecule agonists of the estrogen receptor alpha (ER-alpha) signaling pathway using the BG1 cell line (AID 743079). Further: nearly all actives have a fitted effect of over 20% in size. Further: potency means the concentration at half of the fitted maximal effect. To be noted: BG1Luc4E2 cells, ERE-luciferase agonist, 22 h.

Results filed as inconclusive are left out. A number with no mark means an inactive call. The source made the active and inactive calls. Unless noted, the call rests on the fitted dose curve; in most records, active means well fitted curve in the direction sought with a large enough effect in the repeat runs; inconclusive means weak or mixed curves; inactive means no such curve, though single readings can be large; an effect the other way counts as inactive or inconclusive.
On the % scale 0 is the no-effect control and ±100 the full control effect.

Sequence of Aromatase (Homo sapiens) (P11511 whole entry, looked up): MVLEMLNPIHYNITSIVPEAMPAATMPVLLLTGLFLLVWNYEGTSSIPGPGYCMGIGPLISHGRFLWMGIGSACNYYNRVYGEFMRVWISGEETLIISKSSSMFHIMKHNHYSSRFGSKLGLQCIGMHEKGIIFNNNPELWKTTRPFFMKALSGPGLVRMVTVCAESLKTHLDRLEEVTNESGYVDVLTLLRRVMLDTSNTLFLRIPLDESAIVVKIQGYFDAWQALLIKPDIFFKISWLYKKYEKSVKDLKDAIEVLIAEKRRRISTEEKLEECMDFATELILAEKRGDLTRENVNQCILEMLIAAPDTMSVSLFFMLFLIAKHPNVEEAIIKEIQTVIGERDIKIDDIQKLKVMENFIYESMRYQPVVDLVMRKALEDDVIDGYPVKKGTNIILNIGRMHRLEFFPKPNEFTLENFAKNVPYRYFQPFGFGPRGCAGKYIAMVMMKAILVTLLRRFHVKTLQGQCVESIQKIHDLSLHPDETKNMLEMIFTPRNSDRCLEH

With `C#CCOC(=O)/C=C(C)/C=C/CC(C)CCCC(C)C` (configuration not stated), the Potency result in [1], in [2], in experiment [3], in experiment [4], in [5] and in experiment [6] was “inactive” each time. The Potency result in experiment [7] is “inactive”.

On to `COC1=CC(=O)O[C@@H](/C=C/c2ccccc2)C1`, for which the Potency result in [8], in experiment [9], in experiment [6] and in [7] was “inactive” each time.

As to `CN(C)CCN(C)C`, the Potency result in experiment [8], in experiment [9], in experiment [2], in [3], in [4] and in experiment [5] was “inactive” throughout. Also, the Potency entry in experiment [6] and in experiment [7] was “inactive” in each case. In addition, in [10] (at 70.3 µM (top of the series)), the activation is 18.6%.

With `C[C@H](CN1CCOCC1)C(C(=O)N1CCCC1)(c1ccccc1)c1ccccc1`, the Potency entry in experiment [9], in experiment [2], in experiment [4], in [5] and in [7] was “inactive” each time. For the same compound, the activation in experiment [10] (at 95 µM (top of the series)) was -2.63%.

Take `N#CN=C1SCCN1Cc1ccc(Cl)nc1`: the Potency result in experiment [8], in experiment [9], in [2], in experiment [4], in [5] and in [6] was “inactive” throughout. Further, the Potency entry in experiment [7] was “inactive”. Further, in experiment [10] (at 70.3 µM (top of the series)), the activation was -2.73%.

With `CCC(C(N)=O)N1CCCC1=O` (configuration not stated), the Potency entry in experiment [8], in experiment [9], in experiment [2], in [3], in experiment [4] and in experiment [5] was “inactive” each time. Also, the Potency entry in [6] and in experiment [7] was “inactive” each time. For the same compound, the Potency in experiment [10] was 21.1 µM (active).

Take `C=C1CC[C@@]2(O)[C@H]3Cc4ccc(O)c5c4[C@@]2(CCN3CC2CC2)[C@H]1O5`: the Potency result in experiment [1], in [3], in [6] and in experiment [7] was “inactive” throughout.

On to `O=C(Cl)C(Cl)(Cl)Cl`, for which the Potency result in experiment [8], in experiment [9], in experiment [2], in experiment [3], in [4] and in experiment [5] was “inactive” in each case. For the same compound, the Potency entry in [6] and in experiment [7] was “inactive” throughout. Besides, the activation in [10] (at 95 µM (top of the series)) is 9.01%.

Regarding `NNCc1ccccc1`, the Potency result in [1], in experiment [3], in [4], in experiment [6] and in experiment [7] was “inactive” each time. For the same compound, in [10], the Potency was 62.3 µM (active).

For the compound `CCc1cc(OC)c(C[C@H](C)N)cc1OC`, the Potency in experiment [8] is 31.9 µM (active). The Potency result in experiment [9], in [3] and in [7] was “inactive” in each case.

Consider `CCCCCCCCBr`, for which the Potency entry in [1], in [3], in [6] and in [7] was “inactive” each time.

`C=CC=O`: the Potency entry in experiment [3], in experiment [6] and in experiment [7] was “inactive” each time.

As to `Cc1ccc2cc(C)ccc2c1`, the Potency result in experiment [8], in experiment [9], in [3], in experiment [6] and in experiment [7] was “inactive” in each case.

As for `CCN[C@H](C)Cc1cccc(C(F)(F)F)c1`, the Potency result in [9], in experiment [2], in experiment [3], in experiment [4], in experiment [5] and in experiment [6] was “inactive” throughout. Moreover, the Potency entry in experiment [7] is “inactive”. In addition, the activation in [10] (at 70.3 µM (top of the series)) was -8.58%.

As to `CCCCCCCCSC(=O)Oc1cc(Cl)nnc1-c1ccccc1`, the Potency result in experiment [1], in experiment [9], in [3], in experiment [4], in experiment [5] and in experiment [6] was “inactive” in each case. Besides, the Potency result in experiment [7] was “inactive”. Also, the activation in [10] (at 70.3 µM (top of the series)) is 3.18%.

`CC(C)(O)C(Cl)(Cl)Cl`: the Potency result in experiment [2], in experiment [4], in experiment [5] and in experiment [7] was “inactive” in each case. Moreover, the activation in experiment [10] (at 70.3 µM (top of the series)) is 7.26%.

As to `C=C(Cl)CSC(=S)N(CC)CC`, the Potency entry in experiment [9], in experiment [3] and in experiment [6] was “inactive” each time. For the same compound, the Potency in experiment [7] is 26.6 µM (active).

As to `CCC(=O)OC1(c2ccccc2)CCN(C)CC1`, the Potency result in experiment [8], in experiment [9], in [3], in [6] and in [7] was “inactive” each time.

Consider `COc1ccc2c(C(=O)c3ccc(Cl)cc3)c(C)n(CC(=O)O)c2c1`, for which the Potency result in [8], in experiment [9], in experiment [3], in experiment [6] and in experiment [7] was “inactive” each time.

Regarding `Brc1c(Br)c(Br)c(Br)c(Br)c1Br`, the activity, negative = inhibition is 36% [at 8.44 µM] in [8], -6.9% [at 6.71 µM] in experiment [2] and 14.6% [at 8.47 µM] in experiment [7]. Also, the activation was -0.0085% [at 8.08 µM] in experiment [9], 2.61% [at 6.71 µM] in experiment [4] and 1.05% in experiment [10] (at 8.47 µM (top of the series)). In experiment [3], the activity, negative = cytotoxicity was -1.91% [at 6.72 µM]. Besides, the activity change, negative = inhibition in [5] was 17.5% [at 8.47 µM]. Further, the activity change, negative = cytotoxicity in [6] was 9.59% [at 8.47 µM].

As to `C=CCN1CC[C@]23CCCC[C@H]2[C@H]1Cc1ccc(O)cc13`, the Potency in [8] was 29.8 µM (active). The Potency result in [9], in [3], in experiment [6] and in experiment [7] was “inactive” in each case.
